Results filed as inconclusive are left out. Entries that show only a call come without a potency. Calls of active or inactive are those of the source. Calls follow the shape of the dose curve; as a rule, active = well fitted curve in the direction sought with a large enough effect; inconclusive = small, poorly fitted or top-dose-only effect, or another doubt; inactive = no such curve, though single readings can be large; an effect the other way counts as inactive or inconclusive.

In assay [1] the target is Aldehyde dehydrogenase, mitochondrial (Homo sapiens) (UniProt P05091). In words: qHTS for Inhibitors of the Aldehyde Dehydrogenase Family (ALDH2) Primary screen (AID 2061308). Also: nearly all actives have a fitted effect of over 55% in size. In general terms: Quantitative high-throughput screening tests each substance at several concentrations.
For assay [2], the target named is Retinaldehyde dehydrogenase 3 (Homo sapiens) (UniProt P47895). Description: qHTS for Inhibitors of the Aldehyde Dehydrogenase Family (ALDH1A3) Primary screen (AID 2061315).

As for `Fc1cccc(CSc2nc3ncc(Br)cc3[nH]2)c1`, the Potency entry in assay [1] and in assay [2] was “inactive” throughout.
Regarding `COc1cc2nc(N3CCN(C(=O)c4ccco4)C4CCCCC43)nc(N)c2cc1OC` (centres undefined), the Potency entry in assay [1] and in assay [2] was “inactive” throughout.
On to `CCOc1cc(CCNC(=O)c2cc3sccc3n2Cc2ccccc2)cc(F)c1OCC`, for which the Potency entry in assay [1] and in assay [2] was “inactive” throughout.
Regarding `N#Cc1c(-c2cccc(C(F)(F)F)c2)no[n+]1[O-]`, the Potency entry in assay [1] and in assay [2] was “inactive” in each case.
Regarding `CCc1nn2c(=O)cc(N3C(C)CNCC3C)nc2s1` (centres undefined), the Potency entry in assay [1] and in assay [2] was “inactive” throughout.
For `CCCn1c(-c2ccc(F)cc2)nc2c(N(C)CCN(C)C)nc(C)nc21`, the Potency result in assay [1] and in assay [2] was “inactive” throughout.
For `Cc1cnc(-c2ccccc2C(C)C)nc1NCC1CCN(C)CC1`, the Potency result in assay [1] and in assay [2] was “inactive” each time.
With `O=C1c2ccccc2C(=O)N1c1cc(=O)c2ccccc2[nH]1`, the Potency entry in assay [1] and in assay [2] was “inactive” each time.
Take `O=S(=O)(c1cccc(F)c1)N1CCN(S(=O)(=O)c2ccc3c(c2)OCCO3)CC1`: the Potency result in assay [1] and in assay [2] was “inactive” throughout.
Take `CCN(CC)CCn1c(-c2ccccc2)nc2c(NCc3ccccc3)nc(C)nc21`: the Potency result in assay [1] and in assay [2] was “inactive” in each case.
For the compound `Clc1ccccc1-c1ccc2ncnc(NCc3ccc4c(c3)OCO4)c2c1`, the Potency entry in assay [1] and in assay [2] was “inactive” throughout.
Turning to `O=S(=O)(Nc1ccc2ccccc2c1)c1ccc(NCc2ccc(Br)cc2O)cc1`, the Potency entry in assay [1] and in assay [2] was “inactive” throughout.
As to `O=C(NCCCc1ccccc1)C1CCN(c2nc(-c3ccc(Br)cc3)cs2)CC1`, the Potency entry in assay [1] and in assay [2] was “inactive” in each case.
On to `CC(C)(C)n1nc(Cc2cccc([N+](=O)[O-])c2)c2c(N)ncnc21`, for which the Potency result in assay [1] and in assay [2] was “inactive” in each case.
For the compound `Cc1ccccc1C(=O)NCC(=O)OC(C(=O)Nc1cc(C(F)(F)F)ccc1Cl)c1ccccc1` (centres undefined), the Potency entry in assay [1] and in assay [2] was “inactive” in each case.
For the compound `COc1cccc(-c2ccc3ncnc(NCc4cccc(C)c4)c3c2)c1`, the Potency entry in assay [1] and in assay [2] was “inactive” throughout.
As to `O=C(Nc1ccc(Cl)c(Cl)c1)Nc1nnc(N2CCNCC2)s1`, the Potency result in assay [1] and in assay [2] was “inactive” each time.
On to `Cc1cc(-c2nc(Nc3ccc(F)c(F)c3)c3ccccc3n2)cc(C)n1`, for which the Potency entry in assay [1] and in assay [2] was “inactive” throughout.
On to `COC1CC(O[C@H]2CC[C@]3(C)C4CC[C@@]5(C)C(=O)[C@]4(CC[C@@H]3C2)CC[C@@H]5C2=CC(=O)OC2)OC(C)C1OC1OC(COC2OC(CO)C(O)C(O)C2O)C(O)C(O)C1O` (some centres undefined), for which the Potency result in assay [1] and in assay [2] was “inactive” each time.
Take `Cc1ccc(CNc2ncnc3ccc(-c4ccoc4C)cc23)o1`: the Potency result in assay [1] and in assay [2] was “inactive” throughout.
For the compound `Cc1csc(CNc2ncnc3ccc(-c4ccco4)cc23)c1`, the Potency entry in assay [1] and in assay [2] was “inactive” each time.
On to `Fc1cnc(-c2ccccc2C(F)F)nc1NCc1ccc(-n2ccnn2)cc1`, for which the Potency result in assay [1] and in assay [2] was “inactive” in each case.
On to `Cn1c(SCC(=O)c2cc3ccccc3o2)nnc1-c1ccccc1`, for which the Potency result in assay [1] and in assay [2] was “inactive” in each case.
As to `COc1ccc(C2=Nn3c(nnc3-c3ccccc3Cl)SC2)cc1OC1CCCC1`, the Potency result in assay [1] and in assay [2] was “inactive” each time.
As for `CN1CCN(c2nnc(NC(=O)Nc3ccc(Cl)c(Cl)c3)s2)CC1`, the Potency result in assay [1] and in assay [2] was “inactive” throughout.
Turning to `CCOC(=O)c1ccc(O)c2ncc(NCC3CCCN(CCc4ccccc4)C3)cc12` (centres undefined), the Potency entry in assay [1] and in assay [2] was “inactive” each time.
On to `N#Cc1ccc(NS(=O)(=O)c2ccc(NC(=O)Cc3ccc(F)c(Cl)c3)cc2)cc1`, for which the Potency entry in assay [1] and in assay [2] was “inactive” throughout.
In the case of `Cc1cnc(-c2ccccc2C(F)F)nc1NCC1CN(c2cnccn2)C1`, the Potency entry in assay [1] and in assay [2] was “inactive” each time.
As for `COC(=O)C1=CO[C@@H](O[C@@H]2O[C@H](CO)[C@@H](O)[C@H](O)[C@H]2O)C2C1C(=O)C[C@H]2C` (some centres undefined), the Potency entry in assay [1] and in assay [2] was “inactive” in each case.
Regarding `O=C(Nc1ccc(Cl)c([N+](=O)[O-])c1)Nc1cccc(-c2ccncc2)n1`, the Potency result in assay [1] and in assay [2] was “inactive” each time.
As to `CN1CCCC1CCNc1ncnc2ccc(-c3ccc4c(c3)OCO4)cc12` (centres undefined), the Potency entry in assay [1] and in assay [2] was “inactive” in each case.
With `O=C1CCCC2=C1C(c1ccc(Cl)cc1)N=C(Nc1nc3ccccc3o1)N2` (centres undefined), the Potency entry in assay [1] and in assay [2] was “inactive” throughout.
`COc1ccc(C2=Nn3c(nnc3-c3ccccc3C)SC2)cc1OC`: the Potency entry in assay [1] and in assay [2] was “inactive” in each case.
For the compound `COC(=O)c1ccc(O)c2ncc(NC3CCNCC3)cc12`, the Potency result in assay [1] and in assay [2] was “inactive” throughout.
For `O=C(Nc1nc(-c2ccccc2)cs1)c1ccncc1NS(=O)(=O)c1cccnc1`, the Potency entry in assay [1] and in assay [2] was “inactive” in each case.
`COc1ccc(CC(=O)Nc2ccc(S(=O)(=O)Nc3cc(C)on3)cc2)cc1C`: the Potency result in assay [1] and in assay [2] was “inactive” throughout.
With `Brc1ccc(-c2csc(N3CCNCC3)n2)cc1`, the Potency entry in assay [1] and in assay [2] was “inactive” each time.
Regarding `O=S(=O)(NCC1CCC(NS(=O)(=O)c2c(F)cccc2F)CC1)c1ccc2c(c1)OCCO2` (centres undefined), the Potency entry in assay [1] and in assay [2] was “inactive” in each case.
Turning to `Cc1sc(NC(=O)Cc2ccc3c(c2)OCO3)nc1-c1ccc2c(c1)CCN2C(=O)c1ccccc1F`, the Potency result in assay [1] and in assay [2] was “inactive” each time.
Turning to `O=C(Nc1ccccc1)c1cccs1`, the Potency result in assay [1] and in assay [2] was “inactive” in each case.
Take `Cc1cc2c(s1)c1cnn(Cc3ccc(Cl)cc3)c(=O)c1n2C`: the Potency entry in assay [1] and in assay [2] was “inactive” throughout.
Turning to `O=C(OCC#CCSc1nnc(-c2cccc3ccccc23)o1)C1CCC1`, the Potency entry in assay [1] and in assay [2] was “inactive” each time.

The values above are taken from PubChem BioAssay (NCATS).
